Laboratory results reported in PubChem BioAssay AID1508625 (Wald Lab, School of Medicine, Case Western Reserve …, 2021).

Experiment: small molecules boosting NK-mediated OVCAR3 lysis – imaging, primary NK cells, calcein-AM imaging, primary screen (AID 1508625);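 note: compound given to NK cells 16 h before adding targets at 1.5 to 1 ratio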;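 for z-score: more negative robust z means stronger NK killing of tumor cells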
Settings: OVCAR3 lysis by primary NK cells, at 5 µM; z-score: measured here: robust Z-score, single-point normalisation

Structure (SMILES) | z-score | corrected activity, negative = more killing [%]
COc1cccc(NS(=O)(=O)c2ccc3c(c2)[C@H]2C=CC[C@H]2[C@@H](c2ccccc2Cl)N3)c1 | -2.64 | -8.83
COc1ccccc1C1C(=C(O)c2ccccc2)C(=O)C(=O)N1CC(C)O (configuration not stated) | -1.62 | -4.26
COc1ccc(-c2csc(Nc3ncccn3)n2)cc1OC | -1.15 | -2.57
Cc1ccc(OCCCCNC2CCCCC2)c(C)c1 | 2.34 | 4.21
O=C(c1nn2c(C(F)(F)F)cc(-c3ccco3)nc2c1Br)N1CCCCC1 | -1.85 | -4.92
Cc1nnc(NC(=O)CSc2nc3c(c(=O)n2-c2ccccc2)SCC3)s1 | -0.0912 | -0.367
O=C1C2C3C=CC(C3)C2C(=O)N1CCCO (configuration not stated) | -0.311 | -1
COc1cc(NC(=O)c2cccs2)ccc1NC(=O)c1ccccc1Cl | -2.48 | -4.46
O=C1C2CCCCC2C(=O)N1c1cccc2ccccc12 (configuration not stated) | -0.712 | -3.38
Cc1cccn2c(=O)c3cc(C(=O)N(CC(C)C)CC(C)C)sc3nc12 | -2.41 | -8.5
Cc1ccc(S(=O)(=O)N2CCCCCC2)cc1C | 0.548 | 1.77
Cn1c2ccccc2c(=Nc2ccc(Br)cc2)c2ccccc21 | -1.48 | -4.16
O=C1C(=O)N(Cc2cccnc2)C(c2ccncc2)C1=C(O)c1ccc(F)cc1 (configuration not stated) | -1.62 | -3.73
CCOc1cc(C2Nc3ccccc3NC3=C2C(=O)CC(C)(C)C3)ccc1OC(C)=O (configuration not stated) | 0.309 | 0.693
COc1ccccc1CNCc1ccccn1 | -0.766 | -2.41
C(=Cc1ccccc1)CN1CCN(C2c3ccccc3-c3ccccc32)CC1 | -0.0313 | -0.148
